Here are results for 16 compounds from PubChem BioAssay.

Experiment [1] in a line: binders of probe aFSTL3 on microarray, primary screen, stem cell growth factor project, biochemical, small-molecule microarray, fluorescence 635/667 (AID 1064).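 Also: measures binding of the biotinylated anti-FSTL3 antibody to printed compounds.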 Particulars: higher = more signal.
Experiment [2] in a line: binders from COS7 lysate, DM2A8 probe, primary screen, torsin A project, cell lysate, small-molecule microarray, fluorescence 635/667 (AID 1065). Particulars: higher = more signal, COS7 lysate expressing mutant human TOR1A.
Experiment [3] in a line: binders of probe aFGF2 on microarray, primary screen, stem cell growth factor project, biochemical, small-molecule microarray, fluorescence 635/667 (AID 1067).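 Also: measures binding of biotinylated aFGF2 protein to printed compounds on slides; z-score merges feature fluorescence and signal-to-noise across triplicate slides.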 Particulars: higher = more signal.
Experiment [4] is described as follows: binders of probe aFGF10 on microarray, primary screen, stem cell growth factor project, biochemical, small-molecule microarray, fluorescence 635/667 (AID 1071).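 Also: score merges 667 nm spot intensity and signal to noise from triplicate slides.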 Particulars: higher = more signal.
In experiment [5] the target is Neurogenic locus notch homolog protein 2 (Homo sapiens) (UniProt Q04721). The experiment can be described thus: Notch2 binders on small-molecule microarrays, primary screen, biochemical, small-molecule microarray, 635 nm fluorescence, stem cell growth factors (AID 1073). Particulars: Notch2 binding, higher = more signal.
For experiment [6], the target named is Pro-neuregulin-1, membrane-bound isoform (Homo sapiens) (UniProt Q02297). The experiment can be described thus: NRG1 binders on small-molecule microarrays, primary screen, psychiatric disease protein project, biochemical, small-molecule microarray, fluorescence 635/667 (AID 1075).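 Also: score combines 667 nm spot fluorescence with signal to noise.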 Particulars: NRG1 binding, 635 nm fluorescence, higher = more signal.
The test system of experiment [7] is Neuregulin-1 EGF-like domain. The experiment can be described thus: binders of neuregulin-1 EGF-like domain, primary screen, biochemical, small-molecule microarray, 635 nm fluorescence (AID 1081).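 Also: binding of the protein to compounds printed on small-molecule microarray slides.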 Particulars: small-molecule microarray binding, higher = more signal.
The nature of experiment [8]: FRG1 promoter luciferase signal modulators, primary screen, FRG1 inhibition for FSHD, cell-based, C2C12 myotubes, firefly/Renilla luciferase, luminescence (AID 1084). Particulars: higher = more signal, called active from +8 up or from −8 down.
A short description of experiment [9]: binders of probe aFST on microarray, primary screen, stem cell growth factor project, biochemical, small-molecule microarray, fluorescence 635/667 (AID 1086).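 Also: score merges 667 nm fluorescence with signal-to-noise of each printed compound spot.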 Particulars: higher = more signal.
The nature of experiment [10]: binders of probe aHhip on microarray, primary screen, stem cell growth factor project, biochemical, small-molecule microarray, fluorescence 635/667 (AID 1087).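 Also: score merges spot fluorescence at 667nm with spot signal to noise ratio.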 Particulars: higher = more signal.

The source made the active and inactive calls.

Sequence of Pro-neuregulin-1, membrane-bound isoform (Homo sapiens) (Q02297 whole entry, looked up, the tested form may be a part, canonical isoform): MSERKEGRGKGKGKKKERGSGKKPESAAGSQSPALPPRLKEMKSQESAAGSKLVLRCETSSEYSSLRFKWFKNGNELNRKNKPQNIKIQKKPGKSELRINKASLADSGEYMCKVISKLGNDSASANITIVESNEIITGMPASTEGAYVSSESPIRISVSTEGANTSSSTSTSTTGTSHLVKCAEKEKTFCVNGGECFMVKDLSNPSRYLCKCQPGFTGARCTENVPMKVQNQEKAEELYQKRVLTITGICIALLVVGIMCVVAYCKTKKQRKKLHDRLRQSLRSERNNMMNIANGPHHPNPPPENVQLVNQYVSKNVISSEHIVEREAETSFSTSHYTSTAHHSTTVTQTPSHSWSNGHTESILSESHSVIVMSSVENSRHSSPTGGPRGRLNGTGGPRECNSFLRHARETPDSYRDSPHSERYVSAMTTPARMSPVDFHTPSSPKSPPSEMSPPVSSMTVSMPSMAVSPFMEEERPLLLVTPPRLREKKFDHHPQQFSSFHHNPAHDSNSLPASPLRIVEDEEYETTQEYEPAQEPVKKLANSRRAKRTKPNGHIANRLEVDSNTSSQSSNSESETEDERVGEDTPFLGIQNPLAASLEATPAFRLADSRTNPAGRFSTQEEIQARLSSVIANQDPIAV
Sequence of Neurogenic locus notch homolog protein 2 (Homo sapiens) (Q04721 whole entry, looked up, canonical isoform): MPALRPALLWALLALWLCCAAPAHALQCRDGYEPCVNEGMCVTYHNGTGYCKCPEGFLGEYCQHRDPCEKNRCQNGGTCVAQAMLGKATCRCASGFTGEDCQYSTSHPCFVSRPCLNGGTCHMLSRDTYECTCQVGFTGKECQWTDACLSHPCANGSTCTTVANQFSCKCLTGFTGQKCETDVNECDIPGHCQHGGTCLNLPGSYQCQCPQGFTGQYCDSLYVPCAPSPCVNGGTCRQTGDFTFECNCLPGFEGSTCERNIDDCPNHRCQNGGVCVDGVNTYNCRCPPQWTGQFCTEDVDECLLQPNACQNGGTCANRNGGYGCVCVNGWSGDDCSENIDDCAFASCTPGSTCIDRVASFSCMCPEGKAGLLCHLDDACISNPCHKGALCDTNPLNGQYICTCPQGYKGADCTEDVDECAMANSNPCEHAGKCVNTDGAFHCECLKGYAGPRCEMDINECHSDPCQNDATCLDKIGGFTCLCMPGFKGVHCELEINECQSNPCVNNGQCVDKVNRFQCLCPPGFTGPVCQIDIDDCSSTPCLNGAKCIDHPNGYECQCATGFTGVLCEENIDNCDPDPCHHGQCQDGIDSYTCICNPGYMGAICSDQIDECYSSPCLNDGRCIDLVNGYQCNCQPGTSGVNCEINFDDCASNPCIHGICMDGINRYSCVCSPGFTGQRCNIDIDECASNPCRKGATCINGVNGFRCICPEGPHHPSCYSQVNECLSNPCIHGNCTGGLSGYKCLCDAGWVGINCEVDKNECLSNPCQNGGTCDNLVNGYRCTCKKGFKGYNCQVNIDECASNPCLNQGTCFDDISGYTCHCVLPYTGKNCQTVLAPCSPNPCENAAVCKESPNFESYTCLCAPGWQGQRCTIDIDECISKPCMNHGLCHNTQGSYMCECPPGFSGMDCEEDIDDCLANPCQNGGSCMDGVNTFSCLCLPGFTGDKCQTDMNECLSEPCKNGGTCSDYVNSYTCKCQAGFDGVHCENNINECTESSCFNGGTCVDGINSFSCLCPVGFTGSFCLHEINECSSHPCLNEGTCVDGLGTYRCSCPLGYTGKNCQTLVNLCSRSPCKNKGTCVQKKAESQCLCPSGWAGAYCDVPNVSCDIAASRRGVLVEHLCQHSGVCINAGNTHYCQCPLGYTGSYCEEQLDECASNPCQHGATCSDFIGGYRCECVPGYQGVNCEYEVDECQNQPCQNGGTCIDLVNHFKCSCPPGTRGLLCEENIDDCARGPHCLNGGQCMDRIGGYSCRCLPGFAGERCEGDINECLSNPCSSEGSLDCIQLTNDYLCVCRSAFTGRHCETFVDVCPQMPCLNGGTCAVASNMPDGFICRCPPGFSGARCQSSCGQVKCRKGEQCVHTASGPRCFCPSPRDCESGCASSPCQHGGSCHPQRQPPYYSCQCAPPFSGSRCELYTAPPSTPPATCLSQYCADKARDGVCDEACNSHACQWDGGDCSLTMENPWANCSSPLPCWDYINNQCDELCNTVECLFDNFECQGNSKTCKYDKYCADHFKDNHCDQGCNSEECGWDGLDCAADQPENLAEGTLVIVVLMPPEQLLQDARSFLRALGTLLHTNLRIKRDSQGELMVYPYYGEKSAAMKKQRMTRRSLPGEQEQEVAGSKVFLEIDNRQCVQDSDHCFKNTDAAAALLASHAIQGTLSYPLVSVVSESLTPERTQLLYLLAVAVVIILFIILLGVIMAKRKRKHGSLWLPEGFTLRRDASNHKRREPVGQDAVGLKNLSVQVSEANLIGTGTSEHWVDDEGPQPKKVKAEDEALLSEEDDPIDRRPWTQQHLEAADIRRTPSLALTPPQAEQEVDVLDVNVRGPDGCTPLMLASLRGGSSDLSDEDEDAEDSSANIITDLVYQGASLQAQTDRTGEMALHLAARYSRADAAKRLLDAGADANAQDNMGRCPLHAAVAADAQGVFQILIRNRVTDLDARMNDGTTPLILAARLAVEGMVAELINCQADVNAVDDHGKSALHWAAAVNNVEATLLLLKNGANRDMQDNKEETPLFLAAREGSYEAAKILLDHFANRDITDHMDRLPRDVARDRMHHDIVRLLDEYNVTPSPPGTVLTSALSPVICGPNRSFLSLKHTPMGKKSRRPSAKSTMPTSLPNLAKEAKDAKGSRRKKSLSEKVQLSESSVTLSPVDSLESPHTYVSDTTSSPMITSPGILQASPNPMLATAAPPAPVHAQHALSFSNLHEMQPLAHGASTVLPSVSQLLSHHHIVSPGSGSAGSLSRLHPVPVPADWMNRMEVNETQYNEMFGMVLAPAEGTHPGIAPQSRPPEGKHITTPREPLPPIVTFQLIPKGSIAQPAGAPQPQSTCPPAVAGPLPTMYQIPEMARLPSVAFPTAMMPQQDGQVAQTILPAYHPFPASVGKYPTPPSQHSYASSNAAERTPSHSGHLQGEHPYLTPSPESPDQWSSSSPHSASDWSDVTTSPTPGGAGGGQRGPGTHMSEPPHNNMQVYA

In the case of `COC(=O)[C@@]1(Cc2ccccc2)[C@H]2c3cc(C(=O)N(C)C)n(Cc4ccccc4)c3C[C@H]2CN1C(=O)c1ccccc1`, the composite z-score in experiment [1] was 0.0252; in experiment [2], -0.705; in experiment [3], 0.274; in experiment [4], 0.747; in experiment [5] it was 1.67; in [6], 0.614. Further, the composite z-score stood at 1.26 in experiment [7], 0.856 in experiment [9] and 0.896 in experiment [10]. Further, the z-score in [8] is 0.273 (inactive).
As to `CC(C)OC(=O)C1=CCC(c2cccc(Cl)c2)O1` (stereo not given), the composite z-score in experiment [1] is -0.206; in experiment [2], -0.125; in [3] it was -0.0717; in [4] it was -0.348; in experiment [5] it was -1.12; in experiment [6], 0.754. Also, the composite z-score in [7] is 1.06; in experiment [9] it was -0.332; in experiment [10], -0.409. Further, the z-score in experiment [8] is -0.716 (inactive).
On to `COc1ccc([Si](C)(C)[C@H]2[C@H](CCO)O[C@@]3(C(=O)N(Cc4cccc(N5C(=O)c6cccc7cccc5c67)c4)c4ccccc43)[C@@H]2C)cc1`, for which the composite z-score is 0.0761 in experiment [1]; -0.364 in [2]; 0.0253 in [3]; 0.404 in [4]; -0.136 in [5]; 0.795 in experiment [6]. Besides, the values for the composite z-score in experiment [7], in experiment [9] and in [10] were 1, -0.26 and -0.212, respectively. Further, the z-score in [8] was -1.43 (inactive).
For the compound `CC1CC/C=C\[C@H]2OC34C=CCN(Cn5nnc6ccccc65)C(=O)[C@H]3N(CCCO)C(=O)[C@@H]4C2C(=O)O1` (stereo not given in full), the composite z-score was 0.536 in experiment [1]; -1.14 in [2]; -0.0973 in experiment [3]; -0.988 in [4]; -0.955 in experiment [5]; 1.38 in experiment [6]. For the same compound, the composite z-score is 1.57 in experiment [7], -0.474 in [9] and -0.196 in experiment [10]. Besides, the z-score in [8] is -0.275 (inactive).
On to `CN(C)CCCC[C@@H]1NC(=O)[C@@H]2C[C@H](C(=O)NCCCCCCN)[C@H](c3ccc(O)cc3)N2C1=O`, for which the composite z-score stood at 1.95 in [1]; 0.58 in experiment [2]; 0.15 in [3]; 0.727 in [4]; 0.921 in experiment [5]; 1.39 in experiment [6]. Moreover, the composite z-score is 1.44 in experiment [7], 2.16 in experiment [9] and 0.861 in [10]. In [8], the z-score is -0.0024 (inactive).
As to `CC(C)NC(=O)[C@@H]1c2ccccc2C(=O)N(C2CCCCC2)[C@H]1c1ccc(CO)cc1`, the composite z-score in experiment [1] is 0.0605; in experiment [2] it was 0.562; in experiment [3], 0.0703; in experiment [4], 0.74; in experiment [5], 0.851; in [6] it was 1.15. The composite z-score in experiment [7] was 1; in [9], 0.333; in experiment [10] it was -0.216. Further, the z-score in experiment [8] was 0.492 (inactive).
With `C=CCOC(=O)[C@H]1[C@@H]2C(=O)O[C@@H](c3ccccc3)[C@@H](c3ccccc3)N2[C@@H](c2ccc(OCCOC(=O)[C@@H]3C[C@@H]4C(=O)NCC(=O)N4[C@@H]3c3ccc(O)cc3)cc2)[C@]12C(=O)Nc1ccc(I)cc12`, the composite z-score is -0.321 in experiment [1]; 0.335 in experiment [2]; 0.0364 in experiment [3]; 0.438 in experiment [4]; 0.93 in experiment [5]; 1.17 in [6]. The composite z-score in [7] came out at 1.27; in experiment [9], 0.317; in [10] it was 0.107. Further, in experiment [8], the z-score is -0.0667 (inactive).
As to `CC(C)NC(=O)[C@@]1(c2ccc([N+](=O)[O-])cc2)CC(=O)N(C(C)C)[C@@H]1c1ccc(CO)cc1`, the composite z-score in experiment [1] is 1.12; in experiment [2], -0.0946; in [3], -0.134; in experiment [4], -0.218; in [5], -0.999; in [6], -0.524. Further, the composite z-score in [7] was 0.697; in experiment [9], -1.08; in [10], -0.256. In [8], the z-score is -0.31 (inactive).
Regarding `O=C1OCC=C[C@H]2OC34C=CCN(CCN5CCOCC5)C(=O)[C@H]3N(CCCCCCO)C(=O)[C@@H]4[C@@H]12` (stereo not given in full), the composite z-score in [1] was -0.142; in [2] it was 0.108; in experiment [3], -0.0785; in experiment [4], 0.0266; in experiment [5], -0.157; in experiment [6], 2.07. Moreover, the composite z-score in [7] is 1.27; in [9] it was 0.334; in experiment [10], -0.364. Besides, the z-score in experiment [8] is 1.69 (inactive).
For the compound `O=C1C[C@@](C(=O)O)(c2ccc([N+](=O)[O-])cc2)[C@@H](c2ccc(CO)cc2I)N1CC12CC3CC(CC(C3)C1)C2`, the composite z-score in experiment [1] was 0.525; in experiment [2] it was 0.773; in experiment [3], -0.124; in experiment [4] it was 0.14; in [5] it was 1.41; in experiment [6], 1.48. Further, the composite z-score is 0.843 in experiment [7], 0.806 in [9] and 0.0497 in experiment [10]. The z-score in experiment [8] is -1.55 (inactive).
On to `COCC1C2CC[C@H]3C(OCc4ccc(F)cc4C(F)(F)F)OC[C@]4(C)[C@H]3C2=C(CN4C(=O)OC(C)(C)C)[C@H](C)C1COC` (stereo not given in full), for which the composite z-score in experiment [1] is 0.409; in experiment [2], 0.0838; in [3] it was 0.0807; in experiment [4], 0.224; in [5], 1.58; in experiment [6], 2.05. In addition, the composite z-score in experiment [7] was 0.782; in experiment [9], 0.945; in experiment [10] it was -0.0672. The z-score in experiment [8] was -0.255 (inactive).
On to `CCN(CC)c1ccc(N2CC=CC34O[C@@H]5C=CCOC(=O)[C@@H]5[C@H]3C(=O)N(CCCCCO)[C@@H]4C2=O)cc1` (stereo not given in full), for which the composite z-score in [1] was 0.594; in experiment [2] it was 2.08; in experiment [3], -0.129; in [4], -0.39; in experiment [5], -0.866; in experiment [6], 1.42. In addition, the composite z-score in experiment [7] was 1.53; in experiment [9] it was -0.409; in [10] it was -0.0618. In addition, in experiment [8], the z-score is -0.309 (inactive).
As for `COc1ccc(C(O)C2C=CC3C(=O)N(c4ccccc4)C(=O)C3N2Nc2ccccc2)c2ccccc12` (stereo not given), the composite z-score in experiment [1] was 0.782; in experiment [2] it was -0.141; in [3], -0.0201; in experiment [4], 0.354; in [5], 0.945; in experiment [6], 0.724. For the same compound, the values for the composite z-score in experiment [7], in experiment [9] and in experiment [10] were 1.04, 0.563 and -0.163, respectively. For the same compound, the z-score in experiment [8] is -0.0953 (inactive).
As to `CCOC(=O)N1C(c2ccc(OCCCO)cc2)=NC(C(=O)OC)N1C(=O)OCC` (stereo not given), the composite z-score in [1] is -0.243; in experiment [2] it was 0.0754; in experiment [3], 0.0794; in experiment [4], 0.683; in experiment [5], 1.17; in experiment [6], 1.39. Also, the composite z-score is 1.14 in [7], 0.424 in experiment [9] and -0.347 in experiment [10]. The z-score in [8] was 1.37 (inactive).
For the compound `COc1ccc(CCNC(=O)[C@@]2(C)c3ccccc3C(=O)N(Cc3ccccc3)[C@H]2c2ccc(CO)cc2)cc1`, the composite z-score in experiment [1] was -0.277; in experiment [2] it was 1.25; in [3] it was 0.0626; in experiment [4] it was 0.299; in experiment [5], 1.24; in experiment [6], 1.67. The composite z-score in experiment [7] amounted to 1.44; in experiment [9], 0.851; in experiment [10], 0.0286. The z-score in experiment [8] was -3.66 (inactive).
In the case of `O=C1OCC=C[C@H]2OC34C=CCN(c5ccc(Cl)cc5)C(=O)[C@H]3N(CCCO)C(=O)[C@@H]4[C@@H]12` (stereo not given in full), the composite z-score in experiment [1] was 0.768; in [2], -0.38; in [3], -0.0847; in [4] it was -0.573; in experiment [5], -1.6; in experiment [6] it was 0.3. Further, the composite z-score in experiment [7] is 1.41; in experiment [9], -0.415; in experiment [10] it was -0.277. In experiment [8], the z-score is -0.0992 (inactive).
